Reference: PubChem BioAssay AID2534 (National Center for Advancing Translational Sciences (NCATS), 2010)
Inconclusive results are not listed. The source made the active and inactive calls. The call rests on the fitted dose curve; in most records, active means well fitted curve in the direction sought with a large enough effect; inconclusive means small, poorly fitted or top-dose-only effect, or effect the other way, or another doubt; inactive means no such curve, though single readings can be large or run the other way.

target: Pyruvate kinase PKLR (Homo sapiens) (UniProt P30613); experiment: Secondary Concentration-Response Assay for Activators of Human Reticulocyte Pyruvate Kinase: for Probe SAR; conditions: purified hPK-R, ATP production, Kinase-Glo luminescence; series mostly up to 57.5 µM
Sequence (P30613 whole entry, looked up): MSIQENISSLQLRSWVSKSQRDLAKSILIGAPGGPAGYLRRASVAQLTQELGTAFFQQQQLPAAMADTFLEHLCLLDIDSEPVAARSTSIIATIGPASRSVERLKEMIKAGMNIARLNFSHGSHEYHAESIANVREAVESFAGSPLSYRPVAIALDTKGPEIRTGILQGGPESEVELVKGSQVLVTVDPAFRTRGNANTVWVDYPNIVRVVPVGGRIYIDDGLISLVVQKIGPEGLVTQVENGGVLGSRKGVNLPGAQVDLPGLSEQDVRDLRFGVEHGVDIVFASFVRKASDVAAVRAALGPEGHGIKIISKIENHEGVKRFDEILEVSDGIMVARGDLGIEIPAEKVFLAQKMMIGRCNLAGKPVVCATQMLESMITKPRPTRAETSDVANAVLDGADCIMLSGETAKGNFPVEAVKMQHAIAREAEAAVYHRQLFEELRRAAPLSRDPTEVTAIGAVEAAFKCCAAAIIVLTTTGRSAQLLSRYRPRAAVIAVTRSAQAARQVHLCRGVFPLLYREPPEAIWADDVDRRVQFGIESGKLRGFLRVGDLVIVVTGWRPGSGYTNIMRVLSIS
Source text: NIH Chemical Genomics Center [NCGC]
Wael M. Rabeh, Lyudmila Nedyalkova and Hee-Wan Park [Structural Genomics Consortium, 100 College St. Toronto, Ontario, Canada]
Human pyruvate kinase reticulocyte (hPK-R) enzyme was supplied as a highly purified (>95% pure) preparation from Structural Genomics Consortium in Toronto (Ontario, Canada) and assayed for its ability to generate ATP from ADP using phosphoenolpyruvate (PEP) as a substrate. ATP generation was detected in a coupled reaction by luciferase-mediated luminescence, an ATP-dependent process. Pyruvate kinase substrates, PEP and ADP, were present in the assay at Km and approximately 10-fold below Km respectively. The enzyme was assayed at an intermediate level of activity to screen for both inhibitors and activators.
NCGC Assay Protocol Summary for R-isoform
Three uL of substrate mix (at r.t.) in assay buffer (50 mM Imidazole pH7.2, 50 mM KCl, 7 mM MgCl2, 0.01% Tween 20, 0.05% BSA) was dispensed into white solid bottom 1,536 well microtiter plates so that the final concentrations of substrates in the assay were 0.1 mM ADP and 0.5 mM PEP. 23 nL of compound were delivered by a pin tool and 1 uL of enzyme mix (final concentration of 0.1 nM) in assay buffer (4 degree Celsius) was added. Plates were incubated at room temperature for 1 hour. Two uL of detection mix (Kinase-Glo, Promega; at 4 degree Celsius protected from light) was added and luminescence read by a ViewLux (Perkin Elmer) at 1 second exposure/plate. Data were normalized to the uninhibited (row 31). Additionally, a no enzyme and 5-fold enzyme control was dispensed in row 32, split equally between the two conditions.

outcome, inactive:
COc1ccc(NS(=O)(=O)c2ccc3c(c2)CCC(=O)N3)cc1
Cc1ccc(C)c(SC2=NS(=O)(=O)c3cc(C(=O)NCc4ccccc4)ccc32)c1
Cc1ccc(NS(=O)(=O)c2ccc3c(c2)CCC(=O)N3)cc1Cl
CN(C)c1cccc(S(=O)(=O)N2CCN(S(=O)(=O)c3ccc4c(c3)OCCO4)CC2)c1
O=C1c2ccccc2C(=O)N1c1cnc2ccccc2c1
Cc1ccc(N2C(=O)c3ccccc3C2=O)c(C)c1
O=C1c2ccccc2C(=O)N1c1ccc(Cl)cc1
O=C1CCc2cc(S(=O)(=O)Nc3ccc(Cl)c(Cl)c3)c(F)cc2N1
O=C1c2ccccc2C(=O)N1c1cccc2ncccc12
N#Cc1cccc(NS(=O)(=O)c2ccc3c(c2)CCC(=O)N3)c1
O=C1c2ccccc2C(=O)N1c1ccc2ccccc2n1
Cc1cc(NS(=O)(=O)c2ccc3c(c2)CCC(=O)N3)ccc1F
Cc1cc2c(s1)c1cnn(Cc3ccccc3F)c(=O)c1n2C
Cc1cc(N2C(=O)c3ccccc3C2=O)n[nH]1
O=S(=O)(c1ccc2c(c1)OCCO2)N1CCN(S(=O)(=O)c2c(F)cccc2F)CC1
O=C1CCc2cc(S(=O)(=O)Nc3cccc(C(F)(F)F)c3)ccc2N1
O=C(O)c1ccccc1SC1=NS(=O)(=O)c2ccccc21
O=C1CCc2cc([S+](=O)([O-])NC3CCOCC3)ccc2N1
O=C1CCc2cc(S(=O)(=O)Nc3cccc(B(O)O)c3)ccc2N1
Nc1cccc(S(=O)(=O)N2CCCN(S(=O)(=O)c3ccc4c(c3)OCCO4)CC2)c1
Cc1cccc(NS(=O)(=O)c2ccc3c(c2)CCC(=O)N3)c1
O=C1CCc2cc(S(=O)(=O)Nc3ccc4ccccc4c3)ccc2N1
O=C1CCc2cc(S(=O)(=O)Nc3ccccc3Cl)ccc2N1
CNc1cccc(S(=O)(=O)N2CCCN(S(=O)(=O)c3ccc4c(c3)OCCO4)CC2)c1
O=C1c2ccccc2C(=O)N1C1CCCCC1
Cc1c(Cl)cccc1NS(=O)(=O)c1cc2c(cc1Cl)CCC(=O)N2
O=C1CCc2cc(S(=O)(=O)Nc3ccc4ncccc4c3)ccc2N1
COc1cccc(Cn2ncc3c4sc(S(C)=O)cc4n(C)c3c2=O)c1 (stereo not given)
O=C1CCc2cc(S(=O)(=O)Nc3cccc(F)c3)ccc2N1
O=C1CCc2cc(S(=O)(=O)Nc3cccc(Cl)c3)ccc2N1
O=C1c2ccccc2C(=O)N1c1noc2ccccc12
O=C1c2ccccc2C(=O)N1c1nccs1
O=C1CCc2cc(S(=O)(=O)Nc3ccc(F)c(Cl)c3)ccc2N1
Cc1ccc(Cl)cc1NS(=O)(=O)c1cc2c(cc1Cl)CCC(=O)N2
O=C1CCc2cc(S(=O)(=O)Nc3ccccc3F)ccc2N1
O=C1c2ccccc2C(=O)N1Cc1ccccn1
COc1ccccc1NS(=O)(=O)c1ccc2c(c1)CCC(=O)N2
O=C1NS(=O)(=O)c2ccccc21
O=C1c2ccccc2C(=O)N1c1cccc2cccnc12
O=C1CCc2cc(S(=O)(=O)NCc3ccccc3)ccc2N1
